Measured values taken from the supplement of paper PMC11732987, “Enantioselective OTUD7B fragment discovery through chemoproteomics screening and high-throughput optimisation” (Communications Chemistry, 2025).

Key:
Experiment in all cases: log2 ratio of Biotin-Ahx-Ub-VS probe labelling (fragment/DMSO); higher = less target engagement (more negative = stronger competition), active = hit call of the paper (q ≤ 0.05, log2 ratio ≤ -1)
Conditions in all cases: compound concentration: 200 uM; treatment time: 3 h
USP34 = USP34 (UniProt Q70CQ2)
In short: (§1)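 Each value is an average log2 ratio of fragment to vehicle, tested by unpaired t-test. The underlying Spectronaut label-free quantities were global-median-normalised, and only proteins with ≥2 unique peptides were included. Triplicate HEK293T lysate samples (495 µg) were exposed to fragment at 200 µM or vehicle for 3 h, then to Biotin-Ahx-Ub-VS at 0.5 µM final for 1 h, before NeutrAvidin enrichment of labelled DUBs, LysC and trypsin digestion, and diaPASEF LC-MS/MS.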

USP36 = biological target: T1, USP36 (UniProt Q9P275)
T1 sequence (whole entry): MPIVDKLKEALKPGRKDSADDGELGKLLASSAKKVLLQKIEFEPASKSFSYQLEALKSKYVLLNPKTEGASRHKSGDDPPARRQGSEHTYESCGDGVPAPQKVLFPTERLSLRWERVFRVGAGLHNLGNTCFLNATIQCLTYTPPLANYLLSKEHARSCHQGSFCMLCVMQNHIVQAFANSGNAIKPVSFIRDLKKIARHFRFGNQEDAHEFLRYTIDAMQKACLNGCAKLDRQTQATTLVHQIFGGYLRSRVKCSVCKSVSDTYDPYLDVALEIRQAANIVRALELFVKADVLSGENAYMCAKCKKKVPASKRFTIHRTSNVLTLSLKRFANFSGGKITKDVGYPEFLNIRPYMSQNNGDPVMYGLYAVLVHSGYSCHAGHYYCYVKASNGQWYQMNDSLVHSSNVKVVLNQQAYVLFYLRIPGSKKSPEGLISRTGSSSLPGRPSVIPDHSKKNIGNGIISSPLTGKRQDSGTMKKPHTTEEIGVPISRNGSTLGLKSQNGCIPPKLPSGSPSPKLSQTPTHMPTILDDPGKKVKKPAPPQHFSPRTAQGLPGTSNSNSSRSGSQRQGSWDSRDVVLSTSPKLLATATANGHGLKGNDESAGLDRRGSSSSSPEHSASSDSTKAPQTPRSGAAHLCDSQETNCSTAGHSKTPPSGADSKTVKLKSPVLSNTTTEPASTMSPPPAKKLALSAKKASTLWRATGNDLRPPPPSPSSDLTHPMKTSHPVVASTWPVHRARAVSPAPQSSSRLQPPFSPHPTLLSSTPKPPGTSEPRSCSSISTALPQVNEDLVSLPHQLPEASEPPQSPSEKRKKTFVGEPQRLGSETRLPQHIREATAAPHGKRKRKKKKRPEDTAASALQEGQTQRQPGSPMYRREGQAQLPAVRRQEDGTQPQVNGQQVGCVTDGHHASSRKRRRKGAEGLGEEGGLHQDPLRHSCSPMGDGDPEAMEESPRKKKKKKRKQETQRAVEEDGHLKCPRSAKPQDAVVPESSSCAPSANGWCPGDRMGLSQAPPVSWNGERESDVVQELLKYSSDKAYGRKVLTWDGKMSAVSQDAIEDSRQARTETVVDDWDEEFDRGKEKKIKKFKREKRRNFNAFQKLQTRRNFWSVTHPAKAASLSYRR
In short: as §1

USP38 = biological target: T2, USP38 (UniProt Q8NB14)
T2 sequence (whole entry): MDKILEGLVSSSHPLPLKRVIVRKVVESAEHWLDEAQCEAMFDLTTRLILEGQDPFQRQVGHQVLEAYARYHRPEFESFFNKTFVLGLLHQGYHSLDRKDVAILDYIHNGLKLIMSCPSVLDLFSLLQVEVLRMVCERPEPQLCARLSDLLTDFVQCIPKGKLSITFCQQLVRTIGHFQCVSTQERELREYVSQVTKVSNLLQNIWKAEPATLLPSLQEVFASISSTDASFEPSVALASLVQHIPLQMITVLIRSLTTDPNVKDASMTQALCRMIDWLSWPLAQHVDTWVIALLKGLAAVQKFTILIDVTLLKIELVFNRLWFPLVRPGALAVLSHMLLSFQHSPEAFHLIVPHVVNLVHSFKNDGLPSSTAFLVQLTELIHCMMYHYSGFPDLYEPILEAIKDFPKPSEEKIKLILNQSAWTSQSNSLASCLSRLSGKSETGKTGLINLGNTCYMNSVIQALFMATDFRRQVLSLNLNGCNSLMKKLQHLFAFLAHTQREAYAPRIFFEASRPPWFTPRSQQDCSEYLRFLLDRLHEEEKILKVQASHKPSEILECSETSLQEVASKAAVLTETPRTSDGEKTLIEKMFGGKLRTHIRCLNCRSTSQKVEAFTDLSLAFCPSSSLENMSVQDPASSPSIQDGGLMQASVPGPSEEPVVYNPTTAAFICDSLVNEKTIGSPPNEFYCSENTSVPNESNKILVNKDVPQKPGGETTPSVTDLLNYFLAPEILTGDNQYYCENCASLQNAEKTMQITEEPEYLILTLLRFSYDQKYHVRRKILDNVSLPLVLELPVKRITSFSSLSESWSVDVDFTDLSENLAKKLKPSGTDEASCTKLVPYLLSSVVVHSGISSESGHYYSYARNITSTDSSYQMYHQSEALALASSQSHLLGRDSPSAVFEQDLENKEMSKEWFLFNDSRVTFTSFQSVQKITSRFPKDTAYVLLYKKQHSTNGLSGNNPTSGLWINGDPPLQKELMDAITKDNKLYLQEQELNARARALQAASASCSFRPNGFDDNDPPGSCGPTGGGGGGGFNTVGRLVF
In short: as §1

USP39 = biological target: T3, USP39 (UniProt Q53GS9)
T3 sequence (whole entry): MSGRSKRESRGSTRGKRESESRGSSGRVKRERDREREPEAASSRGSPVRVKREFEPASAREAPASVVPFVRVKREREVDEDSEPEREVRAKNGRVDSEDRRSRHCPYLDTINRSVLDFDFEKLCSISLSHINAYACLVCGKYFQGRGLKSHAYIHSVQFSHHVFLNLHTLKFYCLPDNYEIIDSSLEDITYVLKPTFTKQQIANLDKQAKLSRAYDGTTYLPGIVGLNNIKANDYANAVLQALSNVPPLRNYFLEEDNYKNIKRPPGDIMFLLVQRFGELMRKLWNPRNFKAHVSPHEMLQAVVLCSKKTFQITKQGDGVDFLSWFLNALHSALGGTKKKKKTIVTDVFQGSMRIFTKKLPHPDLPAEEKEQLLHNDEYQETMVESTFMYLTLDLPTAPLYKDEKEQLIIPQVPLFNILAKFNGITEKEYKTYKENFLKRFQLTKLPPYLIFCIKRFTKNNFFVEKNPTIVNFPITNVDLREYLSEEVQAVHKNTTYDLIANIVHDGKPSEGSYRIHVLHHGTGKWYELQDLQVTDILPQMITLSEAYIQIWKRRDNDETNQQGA
In short: as §1

USP4 = biological target: T4, USP4 (UniProt Q13107)
T4 sequence (whole entry): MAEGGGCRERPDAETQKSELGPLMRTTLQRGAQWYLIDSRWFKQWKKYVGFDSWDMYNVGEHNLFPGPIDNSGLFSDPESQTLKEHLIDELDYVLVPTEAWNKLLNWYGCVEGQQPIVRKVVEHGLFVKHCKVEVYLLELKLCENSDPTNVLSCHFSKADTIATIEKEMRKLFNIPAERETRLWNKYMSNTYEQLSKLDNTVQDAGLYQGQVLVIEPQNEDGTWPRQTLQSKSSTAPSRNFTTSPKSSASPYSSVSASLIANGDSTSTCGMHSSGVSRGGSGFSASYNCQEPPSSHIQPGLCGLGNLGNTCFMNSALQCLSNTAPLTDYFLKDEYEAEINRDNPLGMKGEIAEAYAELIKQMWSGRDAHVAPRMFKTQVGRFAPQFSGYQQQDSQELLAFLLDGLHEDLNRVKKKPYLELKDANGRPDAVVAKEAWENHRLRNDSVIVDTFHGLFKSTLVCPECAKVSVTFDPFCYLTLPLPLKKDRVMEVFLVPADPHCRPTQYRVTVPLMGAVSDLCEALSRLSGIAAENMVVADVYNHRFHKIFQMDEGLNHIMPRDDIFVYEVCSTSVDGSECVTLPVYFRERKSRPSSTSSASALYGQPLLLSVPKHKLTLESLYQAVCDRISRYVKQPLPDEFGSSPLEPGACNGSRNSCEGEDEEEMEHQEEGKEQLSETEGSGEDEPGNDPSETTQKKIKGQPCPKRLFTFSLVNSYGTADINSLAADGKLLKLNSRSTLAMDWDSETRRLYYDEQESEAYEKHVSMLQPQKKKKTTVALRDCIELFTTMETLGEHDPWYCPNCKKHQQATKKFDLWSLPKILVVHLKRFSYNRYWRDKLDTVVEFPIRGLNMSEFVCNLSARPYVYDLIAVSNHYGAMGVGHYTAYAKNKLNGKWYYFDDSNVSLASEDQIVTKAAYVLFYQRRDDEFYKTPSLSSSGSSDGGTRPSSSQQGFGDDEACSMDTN
In short: as §1

Measured: log2 ratio of Biotin-Ahx-Ub-VS probe labelling

USP34, sequence (Q70CQ2 whole entry, the tested form may be a part): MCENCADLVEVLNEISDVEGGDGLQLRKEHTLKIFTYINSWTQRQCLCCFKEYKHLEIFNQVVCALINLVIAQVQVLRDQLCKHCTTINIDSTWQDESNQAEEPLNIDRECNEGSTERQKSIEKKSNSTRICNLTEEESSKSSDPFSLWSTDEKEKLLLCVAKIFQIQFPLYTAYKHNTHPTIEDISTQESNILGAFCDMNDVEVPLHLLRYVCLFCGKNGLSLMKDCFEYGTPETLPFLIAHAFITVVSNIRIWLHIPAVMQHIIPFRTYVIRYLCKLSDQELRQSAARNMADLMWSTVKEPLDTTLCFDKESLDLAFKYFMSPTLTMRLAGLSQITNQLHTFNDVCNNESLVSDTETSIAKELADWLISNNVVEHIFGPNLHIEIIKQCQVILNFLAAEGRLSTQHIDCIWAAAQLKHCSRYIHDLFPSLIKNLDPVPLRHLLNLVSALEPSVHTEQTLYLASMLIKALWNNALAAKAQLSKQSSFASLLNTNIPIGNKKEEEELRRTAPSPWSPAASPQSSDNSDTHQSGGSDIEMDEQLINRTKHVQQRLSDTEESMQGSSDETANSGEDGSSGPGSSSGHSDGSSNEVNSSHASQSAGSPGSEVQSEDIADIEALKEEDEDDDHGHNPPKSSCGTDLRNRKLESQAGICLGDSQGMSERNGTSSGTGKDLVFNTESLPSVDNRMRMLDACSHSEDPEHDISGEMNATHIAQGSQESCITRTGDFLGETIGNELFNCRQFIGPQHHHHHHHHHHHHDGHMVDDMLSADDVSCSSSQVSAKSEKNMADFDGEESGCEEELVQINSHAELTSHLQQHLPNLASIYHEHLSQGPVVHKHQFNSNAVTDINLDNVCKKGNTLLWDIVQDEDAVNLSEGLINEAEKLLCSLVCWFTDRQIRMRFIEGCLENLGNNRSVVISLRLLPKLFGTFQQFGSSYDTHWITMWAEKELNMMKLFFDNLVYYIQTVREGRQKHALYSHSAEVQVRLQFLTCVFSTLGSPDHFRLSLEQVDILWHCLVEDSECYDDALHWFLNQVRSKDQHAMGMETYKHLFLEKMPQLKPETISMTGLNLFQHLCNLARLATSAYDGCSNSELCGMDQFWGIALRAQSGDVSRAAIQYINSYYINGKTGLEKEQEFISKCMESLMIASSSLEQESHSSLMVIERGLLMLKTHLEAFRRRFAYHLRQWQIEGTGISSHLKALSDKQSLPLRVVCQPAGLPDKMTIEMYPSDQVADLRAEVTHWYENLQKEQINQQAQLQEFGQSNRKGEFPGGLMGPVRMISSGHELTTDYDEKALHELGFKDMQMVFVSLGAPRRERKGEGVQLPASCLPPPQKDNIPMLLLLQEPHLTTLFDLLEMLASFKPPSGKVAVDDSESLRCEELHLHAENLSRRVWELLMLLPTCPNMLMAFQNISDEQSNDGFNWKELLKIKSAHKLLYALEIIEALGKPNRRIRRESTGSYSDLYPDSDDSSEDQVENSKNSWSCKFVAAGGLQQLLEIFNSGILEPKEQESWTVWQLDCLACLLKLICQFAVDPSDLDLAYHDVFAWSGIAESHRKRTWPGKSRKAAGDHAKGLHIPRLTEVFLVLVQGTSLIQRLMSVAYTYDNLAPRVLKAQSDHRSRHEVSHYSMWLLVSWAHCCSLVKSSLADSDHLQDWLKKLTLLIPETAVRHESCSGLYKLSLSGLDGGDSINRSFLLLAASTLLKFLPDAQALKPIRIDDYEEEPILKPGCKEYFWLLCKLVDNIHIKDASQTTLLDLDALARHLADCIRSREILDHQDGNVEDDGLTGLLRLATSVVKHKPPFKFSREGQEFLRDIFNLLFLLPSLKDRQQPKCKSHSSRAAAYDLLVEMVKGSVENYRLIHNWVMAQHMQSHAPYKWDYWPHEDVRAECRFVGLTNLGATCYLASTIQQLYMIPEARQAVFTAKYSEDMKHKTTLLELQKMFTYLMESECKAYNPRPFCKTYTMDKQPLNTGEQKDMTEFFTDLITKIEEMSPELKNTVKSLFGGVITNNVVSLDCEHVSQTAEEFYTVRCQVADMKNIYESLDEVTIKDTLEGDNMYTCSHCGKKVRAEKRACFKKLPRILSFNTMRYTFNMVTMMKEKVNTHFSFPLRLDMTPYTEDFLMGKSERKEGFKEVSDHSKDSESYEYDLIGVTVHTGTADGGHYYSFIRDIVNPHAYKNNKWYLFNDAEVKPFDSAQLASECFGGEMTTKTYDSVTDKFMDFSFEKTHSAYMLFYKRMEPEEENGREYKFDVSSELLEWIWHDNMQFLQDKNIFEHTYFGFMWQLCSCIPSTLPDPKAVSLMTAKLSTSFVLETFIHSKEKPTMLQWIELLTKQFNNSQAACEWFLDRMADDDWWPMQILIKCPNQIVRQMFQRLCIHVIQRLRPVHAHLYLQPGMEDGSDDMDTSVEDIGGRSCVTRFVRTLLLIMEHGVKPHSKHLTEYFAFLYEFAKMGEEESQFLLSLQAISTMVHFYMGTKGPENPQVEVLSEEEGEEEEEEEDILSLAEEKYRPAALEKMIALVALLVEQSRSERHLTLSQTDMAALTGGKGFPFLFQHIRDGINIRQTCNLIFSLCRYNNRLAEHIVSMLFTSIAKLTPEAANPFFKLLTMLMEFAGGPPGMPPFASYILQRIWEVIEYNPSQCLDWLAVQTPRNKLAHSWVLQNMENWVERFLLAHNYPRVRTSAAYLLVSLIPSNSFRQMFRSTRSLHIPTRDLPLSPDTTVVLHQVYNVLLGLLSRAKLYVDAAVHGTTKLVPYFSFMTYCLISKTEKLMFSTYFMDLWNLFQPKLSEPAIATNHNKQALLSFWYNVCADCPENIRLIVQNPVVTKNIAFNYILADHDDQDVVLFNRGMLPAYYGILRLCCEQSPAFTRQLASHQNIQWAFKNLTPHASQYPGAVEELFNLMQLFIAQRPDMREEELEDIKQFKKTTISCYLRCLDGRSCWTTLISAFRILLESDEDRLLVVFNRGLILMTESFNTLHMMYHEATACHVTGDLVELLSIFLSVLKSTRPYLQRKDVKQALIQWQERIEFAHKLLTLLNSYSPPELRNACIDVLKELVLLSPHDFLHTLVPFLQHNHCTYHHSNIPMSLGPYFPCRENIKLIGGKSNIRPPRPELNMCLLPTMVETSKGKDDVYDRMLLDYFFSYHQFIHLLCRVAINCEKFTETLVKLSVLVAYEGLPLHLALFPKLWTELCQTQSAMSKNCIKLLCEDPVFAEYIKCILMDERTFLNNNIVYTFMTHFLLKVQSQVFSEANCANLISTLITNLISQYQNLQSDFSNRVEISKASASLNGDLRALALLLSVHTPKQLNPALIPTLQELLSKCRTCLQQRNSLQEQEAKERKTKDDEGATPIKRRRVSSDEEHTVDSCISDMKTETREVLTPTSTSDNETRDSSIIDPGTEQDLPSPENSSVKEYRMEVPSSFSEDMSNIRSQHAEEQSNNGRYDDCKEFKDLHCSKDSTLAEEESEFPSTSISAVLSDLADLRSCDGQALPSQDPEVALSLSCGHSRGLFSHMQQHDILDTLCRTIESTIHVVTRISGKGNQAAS

CN(Cc1nc2ccccc2[nH]1)C(=O)CCl.Cl
inactive: USP34 -0.266 | USP36 0.0504 | USP38 0.056 | USP39 0.391 | USP4 -0.0216
